Potency and outcome data for six compounds are collected here from PubChem BioAssay (Tox21).

“And” between values parts separate entries of the source, which are not always exact repeats. Identical values can stand only once. Inconclusive results are not listed. The source holds several records for some structures; these can differ, active in one and inactive in another. The source made the active and inactive calls. Unless noted, calls follow the shape of the dose curve; as a rule, active = well fitted curve in the direction sought with a large enough effect in the repeat runs; inconclusive = weak or mixed curves; inactive = no such curve, though single readings can be large; an effect the other way counts as inactive or inconclusive.

The target in test [1] is Estrogen receptor beta (Homo sapiens) (UniProt Q92731). Put plainly: qHTS assay to identify small molecule antagonists of the estrogen receptor beta (ER-beta) signaling pathway (AID 1259378; active = well fitted inhibition curve with a large enough effect in the signal ratio in the repeat runs, not every such curve was filed as active; the % refers to the signal ratio; also: potency is read from the fitted curve at half-maximal effect). Summed up: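 ER-beta-UAS-bla HEK293T (GripTite) cells in 2% charcoal-stripped FBS medium were preincubated 6 hr at 37C, dosed with compound, then stimulated with 1 nM E2 (final) for 16 hr; beta-lactamase reporter read by B/G FRET fluorescence after 2 hr substrate loading.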
Estrogen receptor beta (Homo sapiens), sequence (Q92731 whole entry, looked up): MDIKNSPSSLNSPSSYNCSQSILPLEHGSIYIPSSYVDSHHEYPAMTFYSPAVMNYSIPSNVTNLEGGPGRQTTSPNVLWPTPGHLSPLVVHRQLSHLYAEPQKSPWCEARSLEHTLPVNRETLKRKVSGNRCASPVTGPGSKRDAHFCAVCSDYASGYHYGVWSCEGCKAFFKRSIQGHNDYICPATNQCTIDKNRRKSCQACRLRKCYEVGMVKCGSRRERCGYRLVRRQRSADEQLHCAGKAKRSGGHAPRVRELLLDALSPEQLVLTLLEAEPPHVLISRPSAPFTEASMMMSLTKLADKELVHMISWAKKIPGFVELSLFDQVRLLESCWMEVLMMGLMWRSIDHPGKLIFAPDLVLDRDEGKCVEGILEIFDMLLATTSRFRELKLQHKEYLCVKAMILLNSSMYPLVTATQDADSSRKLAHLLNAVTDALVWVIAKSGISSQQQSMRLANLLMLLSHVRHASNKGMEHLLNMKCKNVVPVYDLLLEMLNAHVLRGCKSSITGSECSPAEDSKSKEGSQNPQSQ
(In qHTS, concentration-response curves come from the screen itself.)

Test [2] is described as follows: qHTS assay to identify small molecule agonists of the androgen receptor (AR) signaling pathway in the presence of an antagonist - cell viability counter screen (AID 1259379). Also: nearly all actives have a fitted effect of over 25% in size. Also: potency is read from the fitted curve at half-maximal effect. Summed up: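 Cells: MDA-kb2 (MMTV-luc, AR and GR elements), 3,000/well, 5 hr settle. Added: nilutamide 3.0uM final, then compounds (15 conc.). Incubation: 16 hr, 37C, no CO2. Read-out: CellTiter-Fluor, 1 hr, fluorescence.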

Test [3] is described as follows: qHTS assay to identify small molecule agonists of the estrogen receptor beta (ER-beta) signaling pathway - cell viability counter screen (AID 1259380). Also: nearly all actives have a fitted effect of over 30% in size. Also: potency is read from the fitted curve at half-maximal effect. Summed up:
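HEK293T ER-beta-UAS-bla; 2% CS-FBS; 6 hr pre-plate, 16 hr cpd at 37C/5% CO2; LiveBLAzer read first, then CellTiter-Glo 30 min RT, luminescence.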

The nature of test [4]: qHTS assay to identify small molecule antagonists of the estrogen receptor beta (ER-beta) signaling pathway - cell viability counter screen (AID 1259382). Also: nearly all actives have a fitted effect of over 55% in size. Also: potency is read from the fitted curve at half-maximal effect. Summed up:
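Cells: ER-beta-UAS-bla HEK293T, 2,000/well, 2% CS-FBS, 6 hr settle. Cpd + E2 (1nM final), 16 hr, 37C/5% CO2. Bla FRET substrate 2 hr RT, then CellTiter-Glo 30 min RT, luminescence.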

Test [5] addresses Estrogen receptor (Homo sapiens) (UniProt P03372). Put plainly: qHTS assay to identify small molecule agonists of the estrogen receptor alpha (ER-alpha) signaling pathway in the presence of an antagonist (AID 1259383; calls by dose curve; also: top concentration of the series differs between compounds; nearly all actives have a fitted effect of over 15% in size). Summed up:
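VM7Luc4E2, endog. ER-alpha + 4×ERE-luc; charcoal-stripped FBS, phenol red-free, 5 d; 24hr plating; +10.0nM ICI-182,780 (final); cpds 15 conc, 22hr, 37C/5% CO2; ONE-Glo luminescence.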

A short description of test [6]: qHTS assay to identify small molecule agonists or antagonists of the thyroid stimulating hormone receptor (TSHR) signaling pathway - wild type cell line counter screen (AID 1259384; calls by dose curve). Summed up:
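Wild-type HEK293 cells were plated 18 h at 37 C/5% CO2, pin-dosed with compound plus Ro20-1724 medium, held 30 min at room temperature, then given cAMP-d2 and anti-cAMP-cryptate; fluorescence was read after 1 h. Fifteen concentrations, triplicate.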

The nature of test [7]: qHTS assay to identify small molecule agonists of the estrogen receptor alpha (ER-alpha) signaling pathway in the presence of an antagonist - cell viability counter screen (AID 1259386).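 Also: cells exposed to compounds for 22 h at 37 °C before the viability read; nearly all actives have a fitted effect of over 30% in size.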 Also: potency is read from the fitted curve at half-maximal effect. An outline of the steps:
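VM7Luc4E2, stripped-serum pre-culture 5 d; 24hr plating; +ICI-182,780 10.0nM final; cpds 15 conc, 22hr, 37C/5% CO2; CellTiter-Fluor added at 21hr, fluorescence 1hr later.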

The target of test [8] is Progesterone receptor (Homo sapiens) (UniProt P06401). Put plainly: qHTS assay to identify small molecule antagonists of the progesterone receptor (PR) signaling pathway (AID 1346795; active = well fitted inhibition curve with a large enough effect in the signal ratio in the repeat runs, not every such curve was filed as active; the % refers to the signal ratio; also: potency is read from the fitted curve at half-maximal effect). An outline of the steps: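 Stimulus R5020 at 1 nM final; cells HEK293T PR-UAS-bla; medium with 2% charcoal-stripped FBS; compound exposure 16 hr at 37C, 5% CO2; detection by FRET beta-lactamase substrate, 2 hr, room temperature.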
Progesterone receptor (Homo sapiens), sequence (P06401 whole entry, looked up): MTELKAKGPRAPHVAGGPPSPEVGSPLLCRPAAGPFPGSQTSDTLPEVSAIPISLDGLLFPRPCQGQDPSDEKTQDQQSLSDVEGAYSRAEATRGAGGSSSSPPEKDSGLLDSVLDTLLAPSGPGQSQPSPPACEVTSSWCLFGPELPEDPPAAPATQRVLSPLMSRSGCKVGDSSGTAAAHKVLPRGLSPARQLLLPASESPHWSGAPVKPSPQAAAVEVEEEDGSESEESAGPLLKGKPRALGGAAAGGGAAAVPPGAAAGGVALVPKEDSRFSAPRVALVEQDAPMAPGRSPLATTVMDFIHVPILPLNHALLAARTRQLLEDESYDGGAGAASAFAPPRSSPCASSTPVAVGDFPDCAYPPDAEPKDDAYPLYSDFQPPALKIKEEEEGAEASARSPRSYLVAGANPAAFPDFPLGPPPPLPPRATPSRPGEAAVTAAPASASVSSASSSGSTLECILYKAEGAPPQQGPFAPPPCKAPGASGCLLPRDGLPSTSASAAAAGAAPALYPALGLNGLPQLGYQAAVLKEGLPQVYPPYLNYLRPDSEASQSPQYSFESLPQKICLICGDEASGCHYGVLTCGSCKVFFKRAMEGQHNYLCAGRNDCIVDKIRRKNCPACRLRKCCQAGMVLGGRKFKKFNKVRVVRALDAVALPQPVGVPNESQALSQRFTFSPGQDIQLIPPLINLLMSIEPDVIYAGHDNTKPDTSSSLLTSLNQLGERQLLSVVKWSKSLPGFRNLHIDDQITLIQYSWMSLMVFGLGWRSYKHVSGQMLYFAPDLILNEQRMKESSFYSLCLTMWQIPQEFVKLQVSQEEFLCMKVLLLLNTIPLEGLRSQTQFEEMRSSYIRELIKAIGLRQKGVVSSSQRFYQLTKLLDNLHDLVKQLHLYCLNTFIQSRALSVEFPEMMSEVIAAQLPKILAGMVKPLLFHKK

Test [9] is described as follows: qHTS assay to identify small molecule antagonists of the progesterone receptor (PR) signaling pathway - cell viability counter screen (AID 1346798). Also: nearly all actives have a fitted effect of over 50% in size. Also: potency is read from the fitted curve at half-maximal effect. An outline of the steps:
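In the same plates used for the beta-lactamase readout, cell viability of compound- and R5020-treated PR-UAS-bla HEK293T cells (16 hr, 37C) was assessed by CellTiter-Glo luminescence.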

The nature of test [10]: qHTS assay to identify small molecule agonists of the progesterone receptor (PR) signaling pathway - cell viability counter screen (AID 1346799; calls by dose curve; also: nearly all actives have a fitted effect of over 45% in size; also: potency is read from the fitted curve at half-maximal effect). Summed up: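 Multiplexed viability read: CellTiter-Glo luminescence, 30 min RT, following LiveBLAzer FRET measurement on PR-UAS-bla HEK293T cells exposed to compounds 16 hr.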
Test [11] in a line: qHTS assay to identify small molecule antagonists of the TGF-beta/Smad signaling pathway - cell viability counter screen (AID 1346824). Also: nearly all actives have a fitted effect of over 50% in size. Also: potency is read from the fitted curve at half-maximal effect. Summed up:
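SBE-bla HEK 293T cells were plated overnight at 37 C, then given compounds in DMSO plus TGF-beta1 (added as 0.25 ng/mL solution) for 5 hr. After the bla read, CellTiter-Glo was added to the same wells and luminescence read after 30 min at room temperature.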

Test [12] can be described thus: qHTS assay to identify small molecule agonists of the TGF-beta/Smad signaling pathway - cell viability counter screen (AID 1346829). Also: nearly all actives have a fitted effect of over 45% in size. Also: potency is read from the fitted curve at half-maximal effect. Summed up: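 CellTiter-Glo luminescence readout; SBE-bla HEK 293T cells, overnight plating, compound 5 hr at 37 C/5% CO2, then bla substrate 2 hr RT, then CellTiter-Glo 30 min RT.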
A short description of test [13]: qHTS assay to identify small molecule agonists of the TGF-beta/Smad signaling pathway (AID 1346859; active = well fitted activation curve with a large enough effect in the signal ratio in the repeat runs, not every such curve was filed as active; the % refers to the signal ratio; also: series mostly up to about 77 µM). An outline of the steps:
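Screening used HEK 293T SBE-bla cells at 4,000/well. Test agents: 5 hr, 37 C. Detection: FRET substrate, 2 hr RT, then excitation 405 nm with emissions at 460 and 530 nm.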

For test [14], the target named is Estrogen receptor beta (Homo sapiens) (UniProt Q92731). Description: qHTS assay to identify small molecule agonists of the estrogen receptor beta (ER-beta) signaling pathway (AID 1259377; active = well fitted activation curve with a large enough effect in the signal ratio in the repeat runs, not every such curve was filed as active; the % refers to the signal ratio). An outline of the steps: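 Reporter cells (HEK293T, ER-beta-UAS-bla) receive compounds or DMSO after a 6 hr pre-incubation. They then incubate 16 hr at 37C/5% CO2, and fluorescence from LiveBLAzer B/G substrate is measured after 2 hours at room temperature.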

Test [15] deals with Progesterone receptor (Homo sapiens) (UniProt P06401). Put plainly: qHTS assay to identify small molecule agonists of the progesterone receptor (PR) signaling pathway (AID 1346784; calls by dose curve; also: nearly all actives have a fitted effect of over 30% in size). Summed up:
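Reporter assay, GripTite PR-UAS-bla HEK 293T cells: 16 hr exposure to DMSO-dissolved compounds at 37C, 5% CO2, in steroid-depleted (2% charcoal-stripped FBS) medium; beta-lactamase measured by FRET fluorescence.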

In test [16] the target is Thyrotropin receptor (Homo sapiens) (UniProt P16473). Put plainly: qHTS assay to identify small molecule antagonists of the thyroid stimulating hormone receptor (TSHR) signaling pathway (AID 1259385; calls by dose curve; also: nearly all actives have a fitted effect of over 20% in size; also: potency is read from the fitted curve at half-maximal effect). An outline of the steps:
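TSHR-HEK293 cells were plated and held 18 h at 37C/5% CO2, then given compound plus Ro20-1724 and stimulated with TSH at 1.5 ng/mL final. After 30 min at room temperature, cAMP was detected with cAMP-d2/anti-cAMP-cryptate (1 h) by fluorescence.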

Test [17] has as its target Thyrotropin-releasing hormone receptor (Homo sapiens) (UniProt P34981). Put plainly: qHTS assay to identify small molecule antagonists of the thyrotropin-releasing hormone receptor (TRHR) signaling pathway (AID 1346877; active = well fitted inhibition curve with a large enough effect in the repeat runs, not every such curve was filed as active; also: series mostly up to about 51 µM). Summed up: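 Intracellular calcium fluorescence, read kinetically every second over 3 min, reports TRH-evoked signalling in HEK293 cells carrying TRHR. Test compounds were added 5 min ahead of a 1 nM TRH challenge.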

For test [18] the target is unchanged. Put plainly: qHTS assay to identify small molecule agonists of the thyrotropin-releasing hormone receptor (TRHR) signaling pathway (AID 1346891; calls by dose curve; also: series mostly up to about 58 µM). Summed up:
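Readout was intracellular calcium fluorescence in TRHR-Hek293 cells. Cells were incubated 18 h, dye-loaded 2 h at 37 °C, and treated with compound in agonist mode.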

Test [19] concerns the target Androgen receptor (Homo sapiens) (UniProt P10275). Put plainly: qHTS assay to identify small molecule agonists of the androgen receptor (AR) signaling pathway in the presence of an antagonist (AID 1259381; calls by dose curve; also: nearly all actives have a fitted effect of over 15% in size). An outline of the steps: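 MDA-kb2 cells, 3,000/well, rested 5hr at 37C/0% CO2 → nilutamide 3.0uM final or buffer → compounds, 15 conc. → 16hr at 37C → ONE-Glo, 30min RT → luminescence.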

Androgen receptor (Homo sapiens), sequence (P10275 whole entry, looked up): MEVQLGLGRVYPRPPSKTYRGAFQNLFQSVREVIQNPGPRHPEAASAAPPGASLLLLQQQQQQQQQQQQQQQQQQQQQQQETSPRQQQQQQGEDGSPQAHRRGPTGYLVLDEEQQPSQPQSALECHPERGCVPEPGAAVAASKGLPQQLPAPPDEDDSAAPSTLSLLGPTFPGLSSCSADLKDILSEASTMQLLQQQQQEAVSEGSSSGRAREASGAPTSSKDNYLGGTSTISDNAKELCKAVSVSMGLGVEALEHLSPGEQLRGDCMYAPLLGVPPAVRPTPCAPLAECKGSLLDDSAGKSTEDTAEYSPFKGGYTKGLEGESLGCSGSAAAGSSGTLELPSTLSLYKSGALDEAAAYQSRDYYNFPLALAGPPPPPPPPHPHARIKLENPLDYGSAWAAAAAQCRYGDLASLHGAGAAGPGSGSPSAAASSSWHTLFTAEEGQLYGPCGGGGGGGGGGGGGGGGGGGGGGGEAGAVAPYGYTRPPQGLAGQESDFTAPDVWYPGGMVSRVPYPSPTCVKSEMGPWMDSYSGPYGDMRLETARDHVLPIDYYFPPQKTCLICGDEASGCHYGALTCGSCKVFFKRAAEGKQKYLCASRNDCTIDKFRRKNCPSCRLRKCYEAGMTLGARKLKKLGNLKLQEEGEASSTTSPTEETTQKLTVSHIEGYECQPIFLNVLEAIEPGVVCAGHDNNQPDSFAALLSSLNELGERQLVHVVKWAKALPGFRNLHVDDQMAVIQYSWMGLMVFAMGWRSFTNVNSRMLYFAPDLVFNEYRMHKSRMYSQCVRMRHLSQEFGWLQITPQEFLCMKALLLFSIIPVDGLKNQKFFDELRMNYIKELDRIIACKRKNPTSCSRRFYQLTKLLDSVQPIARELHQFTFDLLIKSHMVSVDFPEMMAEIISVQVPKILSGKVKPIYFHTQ
Estrogen receptor (Homo sapiens), sequence (P03372 whole entry, looked up): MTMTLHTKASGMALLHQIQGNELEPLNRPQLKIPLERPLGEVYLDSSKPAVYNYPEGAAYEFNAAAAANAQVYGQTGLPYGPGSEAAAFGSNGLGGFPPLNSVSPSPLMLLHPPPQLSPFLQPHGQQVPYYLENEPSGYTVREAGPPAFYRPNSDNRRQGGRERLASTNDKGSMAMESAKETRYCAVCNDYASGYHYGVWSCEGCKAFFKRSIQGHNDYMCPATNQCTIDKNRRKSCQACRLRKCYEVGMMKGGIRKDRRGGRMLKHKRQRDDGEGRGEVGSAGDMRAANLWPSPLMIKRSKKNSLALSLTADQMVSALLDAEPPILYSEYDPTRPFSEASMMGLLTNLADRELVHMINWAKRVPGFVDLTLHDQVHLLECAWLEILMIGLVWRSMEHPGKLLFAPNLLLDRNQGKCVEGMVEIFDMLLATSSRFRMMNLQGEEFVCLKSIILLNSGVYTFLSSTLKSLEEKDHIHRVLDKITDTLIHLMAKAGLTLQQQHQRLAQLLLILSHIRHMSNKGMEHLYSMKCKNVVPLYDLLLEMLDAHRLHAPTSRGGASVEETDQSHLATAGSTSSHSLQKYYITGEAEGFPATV
Thyrotropin-releasing hormone receptor (Homo sapiens), sequence (P34981 whole entry, looked up): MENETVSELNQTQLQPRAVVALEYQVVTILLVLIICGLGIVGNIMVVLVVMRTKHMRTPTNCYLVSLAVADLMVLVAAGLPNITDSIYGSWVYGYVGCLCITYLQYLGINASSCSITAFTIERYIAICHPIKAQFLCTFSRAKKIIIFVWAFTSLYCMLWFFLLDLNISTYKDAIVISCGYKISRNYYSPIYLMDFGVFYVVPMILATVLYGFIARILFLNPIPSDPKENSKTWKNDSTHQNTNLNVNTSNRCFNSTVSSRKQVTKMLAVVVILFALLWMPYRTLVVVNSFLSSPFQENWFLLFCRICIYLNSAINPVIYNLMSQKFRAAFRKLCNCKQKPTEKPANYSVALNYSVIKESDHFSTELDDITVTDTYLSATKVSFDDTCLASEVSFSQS
Thyrotropin receptor (Homo sapiens), sequence (P16473 whole entry, looked up): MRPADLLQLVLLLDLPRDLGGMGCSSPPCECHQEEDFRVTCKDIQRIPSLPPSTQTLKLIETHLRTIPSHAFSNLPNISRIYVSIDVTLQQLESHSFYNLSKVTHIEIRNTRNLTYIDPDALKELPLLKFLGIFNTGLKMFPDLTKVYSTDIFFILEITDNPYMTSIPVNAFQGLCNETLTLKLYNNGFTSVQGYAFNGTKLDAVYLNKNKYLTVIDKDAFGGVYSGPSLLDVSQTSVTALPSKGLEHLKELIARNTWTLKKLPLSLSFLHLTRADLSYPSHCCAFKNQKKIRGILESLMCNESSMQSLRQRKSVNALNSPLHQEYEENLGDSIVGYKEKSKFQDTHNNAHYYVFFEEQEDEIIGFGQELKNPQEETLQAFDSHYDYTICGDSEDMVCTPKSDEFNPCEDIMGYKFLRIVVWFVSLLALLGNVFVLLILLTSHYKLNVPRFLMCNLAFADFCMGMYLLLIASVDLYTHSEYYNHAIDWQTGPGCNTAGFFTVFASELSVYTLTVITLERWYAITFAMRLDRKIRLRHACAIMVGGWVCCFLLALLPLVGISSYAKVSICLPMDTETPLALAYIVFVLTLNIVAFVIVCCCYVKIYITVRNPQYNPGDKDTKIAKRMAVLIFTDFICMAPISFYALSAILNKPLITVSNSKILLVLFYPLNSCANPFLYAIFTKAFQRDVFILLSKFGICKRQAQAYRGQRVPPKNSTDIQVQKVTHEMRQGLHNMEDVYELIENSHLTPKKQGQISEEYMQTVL

As to `N#Cc1c(Cl)c(Cl)c(Cl)c(C#N)c1Cl`, the Potency was 3.78 µM (active) in [1]; 16.9 µM (active) and 24.3 µM (active) in test [2]; 8.47 µM (active) and 19.3 µM (active) in test [3]; 9.5 µM (active) and 15.4 µM (active) in [4]; 23.9 µM (active) and 54.5 µM (active) in test [7]; 3.37 µM (active) and 3.86 µM (active) in test [8]. The Potency in test [9] was 19 µM (active) and 13.7 µM (active); in test [10] it was 21.3 µM (active) and 19.3 µM (active); in test [11], 48 µM (active) and 49 µM (active); in test [12], 48 µM (active) and 54.9 µM (active). Also, the Potency entry in test [5], in test [6] and in test [13] was “inactive” each time.

As to `OCCOCCO`, the Potency entry in test [14], in test [1], in test [2], in test [3], in test [4] and in test [5] was “inactive” each time. Further, the Potency result in [7], in test [15], in test [8], in test [9], in test [10] and in test [11] was “inactive” each time. The Potency entry in test [12] and in test [13] was “inactive” in each case.

As to `ClC(Cl)=C(Cl)C(Cl)=C(Cl)Cl`, the Potency result in test [2], in test [3], in test [4], in test [5], in test [6] and in test [16] was “inactive” each time. The Potency result in test [7], in test [8], in [9], in test [10], in [11] and in test [12] was “inactive” in each case. Also, the Potency result in test [13] and in [17] was “inactive” throughout. For the same compound, in test [18], the compound was classed as inactive.

Turning to `Oc1ccc(Cl)cc1Cc1ccccc1`, the Potency result in test [1], in test [2], in test [6], in [7], in test [15] and in test [9] was “inactive” throughout. Also, the Potency result in [12] and in test [17] was “inactive” in each case. Also, the Potency in test [3] is 54.5 µM (active) and 27.6 µM (active); in test [4] it was 48.6 µM (active) and 52.1 µM (active); in test [16], “inactive and 55.1 µM (active)”; in [8] it was 7.7 µM (active) and 10.6 µM (active). For the same compound, the outcome in [19] and in test [18] was inactive.

Turning to `COP(=S)(OC)Oc1ccc(S(=O)(=O)N(C)C)cc1`, the Potency entry in test [2], in test [3], in test [4], in [5], in [6] and in test [16] was “inactive” each time. Besides, the Potency entry in [7], in [15], in test [8], in test [9], in test [10] and in test [11] was “inactive” throughout. Besides, in [12], the Potency result is “inactive”. Besides, the result in test [19] was inactive.

Consider `N#CCCCCC#N`, for which the Potency result in [2], in [3], in [4], in [6], in test [16] and in test [7] was “inactive” in each case. Also, the Potency entry in test [15], in test [8], in [9], in [10], in test [11] and in test [12] was “inactive” throughout. Further, the Potency entry in [13] and in [17] was “inactive” throughout. Further, the result in test [18] was inactive.
